Sampled rows, rich in hits. Any-hit rate of the full collection: about 1.2%.
GSH fluor = GSH bead compound fluorescence profile. GSH beads flow cytometry, compound fluorescence 488/530 nm; stronger effect = higher value. fluorescence (KMESF) at 10 µM. actives 0.25% (n = 190,000); in the data active = fluorescence above about 89;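 note: glutathione beads carrying GST-tagged Bcl family fusion proteins plus one bare bead set; values are compound well signal with DMSO vehicle wells as background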
RGS4-Gao reg = modulates binding of RGS4 to human Galphao; P09471; Multiplexed bead flow cytometry; actives lie on both sides; binding response (% of control), % at 10 µM; actives 0.33% (n = 220,000); AID 1415; in the data active = binding response below about 49% or above about 150%; inactive = in between;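 note: fluorescent Galphao activated with aluminum fluoride binding bead-coupled RGS4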
Target sequence (P09471 whole entry, looked up): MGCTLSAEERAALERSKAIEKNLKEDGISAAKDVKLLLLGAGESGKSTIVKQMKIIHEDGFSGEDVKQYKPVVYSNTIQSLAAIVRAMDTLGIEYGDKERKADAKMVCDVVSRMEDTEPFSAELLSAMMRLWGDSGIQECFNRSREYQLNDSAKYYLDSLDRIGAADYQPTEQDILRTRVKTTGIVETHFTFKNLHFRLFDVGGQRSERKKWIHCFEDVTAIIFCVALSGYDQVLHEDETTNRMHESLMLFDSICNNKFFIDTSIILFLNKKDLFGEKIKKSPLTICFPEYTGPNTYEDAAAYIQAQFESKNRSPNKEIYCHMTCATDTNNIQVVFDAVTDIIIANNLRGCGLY
RGS8-Gao = regulators of human RGS8-Galphao interaction | P09471 | multiplexed bead flow cytometry, RGS8-Galphao binding; actives lie on both sides | response (percent of control binding), % at 10 µM | actives 0.34% (n = 220,000) | AID 1423; in the data active = response below about 60% or above about 140%; inactive = in between;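 note: Galphao activated as the GDP aluminium fluoride complex binding bead-coupled RGS8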
RGS7-Gao reg = modulates binding of RGS7 to human Galphao. Multiplexed bead flow cytometry; actives lie on both sides. actives 0.35% (n = 220,000). AID 1439. binding response (% of control), % at 10 µM; in the data active = binding response below about 49% or above about 150%; inconclusive = no clear call, values can overlap the other calls; inactive = in between;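 note: fluorescent Galphao held in activated GDP-AlF4 state binding bead-coupled RGS7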
Avidin bead fluor = compound fluoresces at 488/530 nm on avidin beads; compound fluorescence 488/530 nm, flow cytometry; stronger effect = higher value; fluorescence (KMESF) at 10 µM; AID 1775; actives 0.38% (n = 220,000); in the data active = fluorescence above about 47
RGS16-Gao HTS = modulates binding between human RGS16 and Galphao. O15492+P09471. bead-based flow cytometry RGS16-Galphao binding, fluorescence; actives lie on both sides. binding response (% of control), % at 10 µM. actives 0.38% (n = 220,000);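 note: Galphao activated by GDP with aluminum fluoride before binding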
RGS4-Gao HTS = regulators of human RGS4-Galphao interaction; shares compounds with RGS16-Gao HTS; multiplexed bead flow cytometry, RGS–Galpha-o binding; RGS4–Galpha-o binding response, % at 10 µM; actives 99% (n = 1,600);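 note: fluorescently labeled Galpha-o bound to GDP with aluminium fluoride binding biotinylated RGS beads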
Target sequence (P09471 whole entry, looked up): as above
Target sequence (P49798 whole entry, looked up): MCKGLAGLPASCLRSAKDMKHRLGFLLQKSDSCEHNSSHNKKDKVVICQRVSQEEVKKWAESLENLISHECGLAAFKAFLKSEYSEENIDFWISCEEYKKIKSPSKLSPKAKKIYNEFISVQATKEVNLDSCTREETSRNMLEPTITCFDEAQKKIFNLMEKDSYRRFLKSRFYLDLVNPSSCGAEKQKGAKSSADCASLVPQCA
Biotin-avidin = counter-screen: compounds disrupting biotin binding to avidin beads; shares compounds with RGS16-Gao HTS; streptavidin beads, fluorescein-biotin binding, flow cytometry; inhibition, % at 10 µM; 1,700 tested, under 10 active;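 active = inhibition above 50%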;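 note: median green fluorescence of gated singlet beads compared with DMSO control wells; 0% = DMSO wells and 100% = complete loss of bead fluorescence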
RGS8-Gao confirm = confirmation of regulators of human RGS8-Galphao interaction; bead-based flow cytometry RGS8-Galphao binding, fluorescence; actives lie on both sides; binding response (% of control), % at 10 µM; shares compounds with RGS16-Gao HTS; actives 3% (n = 1,700); in the data active = binding response below about 72% or above about 130%; inactive = in between;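 note: Galphao activated as GDP AlF4 complex before binding bead RGS8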
RGS7-Gao single = RGS7-Galphao interaction regulation, single point confirmation; shares compounds with RGS16-Gao HTS; bead-based flow cytometry RGS7-Galphao binding; actives lie on both sides; response (percent of control binding), % at 10 µM; actives 7.8% (n = 1,700); in the data active = response below about 75% or above about 130%; inactive = in between;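 note: fluorescent Galphao activated with GDP and aluminum fluoride binding bead-coupled RGS7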
RGS16-Gao single = confirmation of regulators of human RGS16-Galphao interaction | actives 4% (n = 1,700) | response (% of control binding), % at 10 µM | shares compounds with RGS16-Gao HTS | bead-based flow cytometry, RGS16-Galphao binding; actives lie on both sides; in the data active = response below about 74% or above about 130%; inactive = in between;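 note: Galphao activated as the GDP aluminium fluoride complex binding bead-coupled RGS16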
RGS4-Gao single = confirmation of regulators of human RGS4-Galphao interaction | shares compounds with RGS16-Gao HTS | RGS4-Galphao binding, multiplexed bead flow cytometry; actives lie on both sides | binding response (% of control), % at 10 µM | actives 4% (n = 1,700) | AID 1840; in the data active = binding response below about 74% or above about 130%; inactive = in between
RGS19-Gao single = RGS19-Galphao interaction regulation, single point confirmation. shares compounds with RGS16-Gao HTS. AID 1841. actives 5% (n = 1,700). bead-based flow cytometry RGS19-Galphao binding; actives lie on both sides. response (percent of control binding), % at 10 µM; in the data active = response below about 50% or above about 160%; inactive = in between;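 note: 100% = no compound control and 0% = blank background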
* marks the source's active call; other numbers are inactive results; i = inactive; ? = inconclusive; . = not tested or not shown; [ ] = remark or other dose. Unless noted, the rule behind the calls is not given here.

SMILES	GSH fluor	RGS4-Gao reg	RGS8-Gao	RGS7-Gao reg	Avidin bead fluor	RGS16-Gao HTS	RGS4-Gao HTS	Biotin-avidin	RGS8-Gao confirm	RGS7-Gao single	RGS16-Gao single	RGS4-Gao single	RGS19-Gao single
CCn1c(Sc2nc(C)nc3scc(-c4cccs4)c23)n[nH]c1=O	41	.	.	.	.	.	.	0	99	101	97	101	85
O=C(c1cc([N+](=O)[O-])ccc1N1CCOCC1)N1CCCC1	9	84	65	86	1	16*	84*	-2	101	98	98	102	97
CC(C)C1Oc2cc3oc(=O)ccc3cc2C1=O (stereo not drawn)	23	56	57*	50	4	5.7*	56*	-1	107	105	106	103	98
COc1cc(C(=O)Nc2ccc3c(c2)CCN3C(C)=O)cc(OC)c1OC	34	207*[activator]	109	186*[activator]	21	170	.	0	107	112	111	106	118
COc1ccc(OCC(=O)N2CCN(c3nnc(-c4ccccc4)c4ccccc34)CC2)cc1	18	12*	22*	15*	-1	8.3*	.	-1	111	120	115	115	99
C#CCOCCOCCOCCNc1nc(N2CCN(C(=O)[C@H]([C@@H](C)CC)n3cc([C@@H](N)CO)nn3)CC2)nc(N2CCN(C(=O)[C@H]([C@@H](C)CC)n3cc([C@@H](N)Cc4ccc(O)cc4)nn3)CC2)n1	18	22*	41*	18*	0	18*	.	0	100	101	99	99	88
CCCC(=O)Nn1cnc2c(c1=O)C1(CCCCC1)Cc1ccccc1-2	44	104	102	103	35	103	.	.	.	.	.	.	.
CCOC(=O)c1c(C)[nH]c(C)c1C(=O)COC(=O)CNC(=O)c1ccc(OCC)cc1	34	102	101	97	6	100	.	.	.	.	.	.	.
CCOC(=O)c1ccc[n+](CC(=O)c2ccc(OC)cc2)c1	10	99	101	105	5	106	.	.	.	.	.	.	.
COc1ccc(-c2nc(C)sc2C)cc1	7	115	142*[activator]	118	3	266	115*	-1	98	102	102	101	96
COc1ccc(CNC(=O)C2CCC(CNc3c(N4CCCCC4)c(=O)c3=O)CC2)cc1 (stereo not drawn)	.	20*	24*	?	0	14*	.	1	107	111	106	108	100
Fc1ccc(N2CCN(C(=S)NCC3CCCO3)CC2)cc1 (stereo not drawn)	11	101	104	102	19	106	.	.	.	.	.	.	.
CC(C)(C)c1ccc(C(=O)NNc2cc(N3CCCCC3)nc(N3CCCCC3)n2)cc1	119*	842*[activator]	173*[activator]	643*[activator]	175*	560*[activator]	.	1	105	113	104	108	100
COc1cc(/C=N/Nc2nc3ccccc3s2)cc([N+](=O)[O-])c1O	.	.	.	.	.	.	.	-3	96	96	95	101	91
CS(=O)(=O)N(CC(=O)Nc1ccc2c(c1)OCCO2)Cc1ccccc1	55	101	101	98	7	98	.	.	.	.	.	.	.
CCOc1ccc(C(=O)Nc2nnn(CC)n2)cc1	16	94	98	93	7	92	.	.	.	.	.	.	.
COCCNS(=O)(=O)c1cc(F)ccc1OC	57	96	99	99	8	98	.	.	.	.	.	.	.
Cn1c(=O)c2c(ncn2CC(=O)Nc2ccccc2Sc2ccccc2)n(C)c1=O	15	105	101	102	14	104	.	.	.	.	.	.	.
CC(C)CC(NC(=O)c1ccccc1)C(=O)OCC(=O)Nc1ccc(Br)cn1 (stereo not drawn)	36	137	92	238*[activator]	346*	120	137*	-1	96	94	93	94	101
Cc1ccc(C2=NN3C(=O)c4ccccc4C3C2)cc1 (stereo not drawn)	.	26*	64	?	1	40	.	-2	102	98	102	101	113
CC(=O)OCC(=O)NCc1ccc2c(c1)OCO2	46	105	103	106	8	110	.	.	.	.	.	.	.
CCOC(=O)c1cc(-c2ccc(F)cc2)n(CC(=O)NC(C)CC)c1C (stereo not drawn)	16	99	94	113	33	79	.	.	.	.	.	.	.
O=c1[nH]c2ccccc2nc1C(F)(F)F	.	173*[activator]	137	?	6	167	.	-1	93	89	91	94	101
CN(C)c1ncc(C2=C(Cl)C(=O)C(N3CCCC3)=C(Cl)C2=O)s1	3	67	47*	41*	1	30	67*	-4	41*	22*	35*	72*	-9.7*
CCCCN(CCCC)S(=O)(=O)c1ccc(NS(=O)(=O)c2ccc(NC(C)=O)cc2)cc1	6	102	102	102	6	99	.	.	.	.	.	.	.
SMILES	GSH fluor	RGS4-Gao reg	RGS8-Gao	RGS7-Gao reg	Avidin bead fluor	RGS16-Gao HTS	RGS4-Gao HTS	Biotin-avidin	RGS8-Gao confirm	RGS7-Gao single	RGS16-Gao single	RGS4-Gao single	RGS19-Gao single
C/C(=N\O)c1ncc(C(F)(F)F)cc1Cl	17	96	97	95	6	94	.	.	.	.	.	.	.
COc1c(Br)cc(Br)cc1C(=O)O	40	100	99	99	14	100	.	.	.	.	.	.	.
NNc1nc2ccc(F)cc2s1	9	92	78	89	8	0.3*	92*	3	101	94	102	100	108
O=[N+]([O-])c1cc(Cl)cc(/C=N/Nc2nc3ccccc3s2)c1O	26	99	104	102	12	102	.	.	.	.	.	.	.
COc1ccc(/C=C2/SC(=O)N(CCC(=O)Nc3ccc(S(=O)(=O)Nc4nccs4)cc3)C2=O)cc1	19	100	99	98	7	100	.	.	.	.	.	.	.
COc1ccc(S(=O)(=O)N(C)CC(=O)Nc2ccccc2C(F)(F)F)cc1OC	20	85	93	88	27	92	.	.	.	.	.	.	.

High-throughput results from PubChem.
